# From ChEMBL document CHEMBL3433997, “St. Jude Leishmania screening dataset” (2016)
# Molecular target: Solute carrier family 2, facilitated glucose transporter member 1 (Homo sapiens) (UniProt P11166)
# Test: ST_JUDE_LEISH: Cytotoxicity at 2uM final concentration against transgenic Leishmania Mexicana promastigotes LmGLUT1 that are glucose transport deficient and complemented with the human glucose transporter GLUT1. Activity is measured by DNA content using SYBR green in vitro
# Format: functional
# Solute carrier family 2, facilitated glucose transporter member 1 (Homo sapiens), sequence (P11166 whole entry): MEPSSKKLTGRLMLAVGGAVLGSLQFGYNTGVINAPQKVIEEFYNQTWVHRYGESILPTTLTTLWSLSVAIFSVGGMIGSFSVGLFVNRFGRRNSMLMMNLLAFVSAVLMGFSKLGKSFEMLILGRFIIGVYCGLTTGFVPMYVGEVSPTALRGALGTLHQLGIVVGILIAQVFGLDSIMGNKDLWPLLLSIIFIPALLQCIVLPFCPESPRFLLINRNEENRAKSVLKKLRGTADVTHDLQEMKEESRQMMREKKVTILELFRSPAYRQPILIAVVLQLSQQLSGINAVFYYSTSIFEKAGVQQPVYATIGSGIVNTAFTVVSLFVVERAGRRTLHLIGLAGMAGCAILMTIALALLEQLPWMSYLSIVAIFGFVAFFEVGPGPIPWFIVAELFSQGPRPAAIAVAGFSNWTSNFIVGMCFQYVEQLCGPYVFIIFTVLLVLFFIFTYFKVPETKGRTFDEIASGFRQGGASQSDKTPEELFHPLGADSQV
row,SMILES,inhibition [%]
1,O=C(Nc1ccc(-c2ccccc2)c(OCCN2CCNCC2)c1)c1ccc(-c2ccc(Cl)cc2)cc1,3.89
2,CCc1ccc(NC(=O)c2ccc(CN3CCCN(Cc4ccc(C)s4)CC3)cc2)cc1,3.79
3,Nc1c(-c2ccc(C(=O)NCCNCc3ccccc3)cc2)cnn1-c1ccc(C(F)(F)F)cc1,3.28
4,COc1cccc(CN2CCCC(OC(c3ccccc3)c3ccccc3)C2)c1O (stereo not given),1
5,CN=C(NC)c1cccc(NC(=O)C=Cc2ccc(C=CC(=O)Nc3cccc(C(=NC)NC)c3)cc2)c1,0.52
6,COc1ccc2c(=NN=Cc3cccc(C)n3)cc(-c3ccccc3)[nH]c2c1,4.3
7,CC(=O)Nc1ccc(C(=O)Nc2cccc(-c3cccc(-c4nc5cccc(C)c5[nH]4)c3)c2)cn1,4.29
8,CCCC(C)Nc1nc(C)cc(N[C@@H](Cc2ccccc2)C(=O)Nc2ccc(OC)cc2)n1 (stereo not given in full),4.27
9,O=C(/C=C/c1ccc(I)cc1)NCCCCCN1CCC(c2c[nH]c3ccccc23)CC1,3.43
10,Cc1ncccc1C(=O)Nc1cccc(-c2cccc(-c3nc4cc(C(F)(F)F)ccc4[nH]3)c2)c1,0.73
11,O=C(Nc1ccc(Cl)c(C(F)(F)F)c1)c1ccc(C(=O)Nc2ccc(Cl)c(C(F)(F)F)c2)cc1,-2.43
12,CCNc1cc(C(=O)N[C@@H](Cc2ccc(Cl)cc2)[C@H](O)CNC2CCCCC2)cc(N2CCCCS2(=O)=O)c1,0.89
13,Cn1cncc1CNCc1ccc(-c2cccc(-c3nc4ccccc4[nH]3)c2)cc1,-1.06
14,Nc1c(Cl)cc(C(O)CNCCCCCCCCCc2ccccn2)cc1Cl (stereo not given),0.94
15,O=C(Nc1ccc(F)cc1)c1nc2ccccc2nc1Cl,4.1
16,CN(C)c1ccc(C(c2ccc(N(C)C)cc2)c2cc([N+](=O)[O-])ccc2Cl)cc1,0.57
17,Cc1cc(NC(=O)Nc2ccc(N(C)C)cc2)c2cc(Cl)ccc2n1,1.15
18,C=CCC1OC(=O)c2cc(OC)cc(OC)c21 (stereo not given),89.1
19,N#Cc1cccc(C(O)CN(Cc2ccccc2)Cc2ccccc2)c1 (stereo not given),1.37
20,Cc1cc2c(cc1C(F)(F)F)N(C(=O)Nc1cc(OCCN(C(C)C)C(C)C)cc(C(F)(F)F)c1)CC2,10.4

row,SMILES,inhibition [%]
1,CCCN(CCC)C(=S)N/N=C1/C(=O)Nc2ccccc21,0.67
2,NC12CC3CC(CC(C3)C1)C2,5.47
3,CC(C)NCc1ccc(-c2cccc(NC(=O)c3ccc(Cl)cc3)c2)cc1,8.23
4,Cc1noc(C)c1-c1cccc(CNCc2cccc(-c3ccc(-c4nc5ccccc5[nH]4)s3)c2)c1,8.57
5,Cn1cnc(CCNC(=O)c2ccc(-c3ccc(-c4nc5cc(C(F)(F)F)ccc5[nH]4)s3)cc2)c1,2.93
6,O=C(NC1CCN(Cc2ccc(Cl)cc2)CC1)c1cn(-c2ccccc2)nc1-c1cccnc1,1.12
7,Cc1ccc(NC(=O)c2ccc3ncccc3c2)cc1OC1CCN(CCC(C)C)C1 (stereo not given),2.61
8,CO/N=C(\C)c1ccc2c(c1)CCN(CCC1CCC(NC(=O)c3cccc(-c4noc(C)n4)c3)CC1)CC2 (stereo not given),3.41
9,O=C(Nc1ccc(C(F)(F)F)cc1)c1ccc(S(=O)(=O)NC2CCN(CC3CCCCC3)CC2)cc1,1.19
10,CCNC[C@H]1CCCN1CCOc1ccc(-n2cnc3cc(-c4ccc(Cl)cc4)sc3c2=O)cc1OC,-0.44
11,Cc1ccc(F)c(OCC2CCN(c3ccc(C(=O)NC4CC4)cn3)CC2)c1,3.7
12,Cc1c(CNCCCNc2nc3ccncc3[nH]2)sc(Br)c1Br,6.56
13,Cc1ccc(Cc2c[nH]c(NCCSCc3ccc(CN4CCOCC4)o3)nc2=O)cn1,2.52
14,CCOC(=O)c1ccc(OCCOc2ccccc2)cc1,-0.36
15,CCCCOC(=O)C1=C(C)NC2=C(C(=O)CCC2)C1c1ccc(OC)c(Br)c1 (stereo not given),0.77
16,COc1ccc(CC2(c3ccc(F)cc3)N=C(N)N(CCCc3ccc(F)c(F)c3)C2=O)cc1 (stereo not given),2.06
17,CS(=O)(=O)c1ccc(-c2cncc(Cl)n2)cc1,3.73
18,CCOC(=O)c1nc(-c2ccccc2)[nH]c1-n1nc(C)cc1C,1.44
19,Cc1nc(NCCCn2ccnc2)cc(-c2cncc(-c3ccc(OC(F)(F)F)cc3)c2)n1,5.43
20,CCn1c(Cc2ccccc2)nnc1SCC(=O)N1c2ccccc2Sc2ccccc21,4.01
